High-throughput results: PubChem BioAssay, National Center for Advancing Translational Sciences (NCATS)
This is a sample that favours compounds with a hit; in the whole collection about 2.8% have one here.
HttQ103 aggreg: qHTS Multiplex Assay to Identify Dual Action Probes in a Cell Model of Huntington: Aggregate Formation (GFP); 1.1% of 220,000 active; PC12 HttQ103-GFP aggregates, Acumen cytometry, 40 h; Potency, µM (highest dose often 46.1 µM), most hits filed as inhibitors; also: nearly all actives have a fitted effect of over 60% in size
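PC12 cells with ecdysone-inducible HTT exon1 Q103-GFP, induced by 100 nM tebufenozide, given compounds in a concentration series. GFP aggregates (1–25 um, 6 SD above background) counted in lysates by laser-scanning cytometry, 488 nm excitation.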
HepG2 tox: qHTS for Inhibitors of TGF-b: Cytotox Counterscreen; HepG2 CAGA-GFP viability, ATP luminescence, 18 h; Potency, µM (top dose mostly 46.1 µM), most hits filed as cytotoxic; 0.76% of 410,000 active; AID 588856, 2011
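CellTiter-Glo luminescence gave cytotoxicity after 18 hours at 37 degrees C. The cells were HepG2 CAGA-GFP in 1% FBS DMEM, stimulated with 500 pg/mL TGF-beta after compound addition. %Activity was normalised to no-cell wells (complete cell-killing) and DMSO (no toxicity), and curves were fitted and classified.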
S2 tox: Viability Counterscreen for Primary qHTS for Inhibitors of ATXN expression | S2 cells (HEK-293 line with an ATXN2-luciferase reporter) viability, CellTiter-Fluor protease fluorescence, 24 h | Potency, µM (series often up to 56.7 µM), usual class: cytotoxic | 0.49% of 400,000 active; also: nearly all actives have a fitted effect of over 40% in size
ATXN2 expr inh: Primary qHTS for Inhibitors of ATXN expression; Potency, µM (highest dose often 57 µM), usual class: inhibitors; AID 1745845, 2022; 0.72% of 360,000 active; HEK-293 ATXN2-luciferase reporter, luminescence, 24 h; also: nearly all actives have a fitted effect of over 55% in size
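qHTS (up to 57 uM final) was run with 24 h compound exposure of reporter cells at 37 °C. Each well was multiplexed: SteadyGlo luminescence measured ATXN2-luciferase expression after a fluorogenic Gly-Phe-AFC viability readout (25 uM final).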
TGFb inhibitor: qHTS for Inhibitors of TGF-b; HepG2 CAGA-GFP TGF-b/SMAD3 reporter, GFP fluorescence, 18 h; TGF-beta stimulated, 500 pg/mL final; Potency, µM (titrated, usually from 46.1 µM), usual class: inhibitors; 1.2% of 410,000 active; AID 588855, 2011; also: nearly all actives have a fitted effect of over 65% in size
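Inhibition of TGF-beta-driven CAGA-GFP reporter expression in HEPG2 cells is measured by cellular GFP fluorescence after 18 h stimulation with 500 pg/mL recombinant TGF-beta in 1% FBS medium at 37 degrees C.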
HTT ATP protect: qHTS Multiplex Assay to Identify Dual Action Probes in a Cell Model of Huntington: Cytoprotection (ATP). PC12 HTT-Q103 induced, cytoprotection, ATP luminescence, 40 h. 0.14% of 230,000 active. Potency, µM (highest dose often 56.4 µM), most hits filed as activators; also: nearly all actives have a fitted effect of over 45% in size
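ATP quantification (ATPlite) reports survival of PC12 cells in which tebufenozide, 100 nM final, switches on Htt exon 1 with 103 glutamines linked to GFP; compounds are titrated.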
Large screens that a line does not name were inactive; ! = not confirmed by another sample. Calls follow the shape of the dose curve; as a rule, active = well fitted curve in the direction sought with a large enough effect; inconclusive = small, poorly fitted or top-dose-only effect, or another doubt; inactive = no such curve, though single readings can be large; an effect the other way counts as inactive or inconclusive.

COc1ccc(CC2=C(O)c3ccccc3C(=O)C2=O)cc1	none (no result: HttQ103 aggreg, HTT ATP protect)
Cc1ccc2c(c1)C(=O)C1(O)CCN(c3ccccc3)C1=N2 (stereo not drawn)	none (no result: HttQ103 aggreg, HepG2 tox, S2 tox, ATXN2 expr inh, TGFb inhibitor)
CCOC(=O)Cc1nnc2c(Nc3ccc(Cl)cc3)nc3nonc3n12	HttQ103 aggreg 17.8µM, S2 tox inconclusive, TGFb inhibitor inconclusive
COc1ccc(Cl)c(Cn2cnc3c(cnn3C(C)(C)C)c2=O)c1	none (no result: HttQ103 aggreg, S2 tox, ATXN2 expr inh, HTT ATP protect)
Cc1ccc(OCCCCn2cnc3ccccc32)cc1	HttQ103 aggreg inconclusive, S2 tox inconclusive
O=C(NCc1cccnc1)/C(=C\c1ccc(-c2ccc(Cl)c(Cl)c2)o1)S(=O)(=O)c1ccccc1	HttQ103 aggreg inconclusive, ATXN2 expr inh 13µM, TGFb inhibitor 4.5µM (no result: S2 tox)
Oc1ccccc1N=Nc1ccccc1O	HttQ103 aggreg inconclusive, S2 tox 0.89µM, TGFb inhibitor inconclusive (no result: ATXN2 expr inh)
CC(C)C[C@@H](CO)N(Cc1ccccc1)S(=O)(=O)N(Cc1ccccc1)[C@@H](CO)CC(C)C	HepG2 tox 16µM, S2 tox inconclusive, ATXN2 expr inh inconclusive, TGFb inhibitor 10µM (no result: HttQ103 aggreg, HTT ATP protect)
COc1ccc(NC(=O)NCCCN2CCN(c3ccccc3F)CC2)cc1	none
Cc1ccccc1N=C/C=C1\N(C)c2ccccc2C1(C)C	HttQ103 aggreg 14µM
COc1ccc(C(C)(C)C)cc1NC(=O)Nc1ccc2c(c1)OCO2	HttQ103 aggreg 18µM, TGFb inhibitor inconclusive
C[C@H](CO)N1C[C@H](C)[C@H](CN(C)C)Oc2ccc(NS(=O)(=O)c3ccc(F)cc3)cc2CC1=O	none (no result: HttQ103 aggreg, HTT ATP protect)
O=C(C1CCC1)N1CCCc2cc(S(=O)(=O)Nc3ccc(F)cc3)ccc21	none (no result: HttQ103 aggreg, HTT ATP protect)
CCC(CC)C(=O)N(C)c1c(C)nc2c(OCc3cc(Cl)cc(Cl)c3)cccn12	TGFb inhibitor 12.6µM (no result: HttQ103 aggreg, HTT ATP protect)
COc1ccccc1NC(=O)COc1ccc(-c2nn(C)c(=O)c3ccccc23)cc1	ATXN2 expr inh inconclusive, TGFb inhibitor 7.9µM! (no result: HttQ103 aggreg, HTT ATP protect)
CCN1C(C(=O)c2ccccc2)=C(OC(=O)c2ccccc2OC)c2ccccc2S1(=O)=O	HepG2 tox 4.5µM, S2 tox inconclusive, ATXN2 expr inh inconclusive, TGFb inhibitor 10µM (no result: HttQ103 aggreg, HTT ATP protect)
COc1coc(C(O)CN)cc1=O (stereo not drawn)	none (no result: HTT ATP protect)
COc1ccc(NC(=O)NCCCN2CCN(c3cc(C)ccc3C)CC2)cc1	HepG2 tox 13µM, S2 tox inconclusive, ATXN2 expr inh inconclusive, TGFb inhibitor inconclusive
CN(C)c1ccc(C=O)cc1Cl	none (no result: HttQ103 aggreg, S2 tox, ATXN2 expr inh, HTT ATP protect)
CCCCCCCCCCCCCC[N+](C)(C)Cc1ccccc1	HttQ103 aggreg 25.1µM, S2 tox 35.5µM, ATXN2 expr inh 35.5µM, TGFb inhibitor inconclusive
Cc1ccc(S(=O)(=O)/N=C2\C=C(NS(=O)(=O)c3ccccc3)C(=O)c3ccccc32)c(C)c1	none (no result: HttQ103 aggreg, HTT ATP protect)
Cc1c(C#N)c(NC(=O)CCl)n(Cc2ccc(F)cc2)c1C	HttQ103 aggreg 6.3µM, HepG2 tox 11µM, S2 tox 21µM, ATXN2 expr inh inconclusive, TGFb inhibitor 18µM
C=CS(=O)(=O)N(Cc1ccccc1Br)[C@H](CO)CC(C)C	S2 tox 32µM, ATXN2 expr inh inconclusive, TGFb inhibitor inconclusive (no result: HttQ103 aggreg, HTT ATP protect)
Cc1ccc(Cn2nc3c4cc(F)ccc4n(Cc4ccc(F)cc4)cc-3c2=O)cc1	none (no result: HttQ103 aggreg, HTT ATP protect)
CCCn1nnnc1NC(=O)c1ccc2ccccc2c1	HepG2 tox 12.6µM, S2 tox inconclusive, ATXN2 expr inh inconclusive
Cc1ccnc(Nc2nc(-c3ccc(O)cc3O)cs2)c1	HepG2 tox 11.2µM, S2 tox inconclusive, TGFb inhibitor 11.2µM (no result: HttQ103 aggreg, HTT ATP protect)
COc1cccc(C2CC(C(F)(F)F)n3ncc(C(=O)NC(C)(C)C)c3N2)c1 (stereo not drawn)	S2 tox inconclusive
C/C(=N\Nc1nc2ccccc2s1)c1ccc(Br)s1	TGFb inhibitor 12.6µM (no result: S2 tox)
O=C(NCc1nnc2n1CCN(Cc1ccc(C(F)(F)F)cc1)CC2)c1ccccn1	none (no result: HttQ103 aggreg, HepG2 tox, ATXN2 expr inh, TGFb inhibitor, HTT ATP protect)
CNc1c(Cl)cc(C=O)cc1Cl	none (no result: HttQ103 aggreg, S2 tox, ATXN2 expr inh, HTT ATP protect)
COc1cc(NC(=O)Nc2nc(C(N)C3CCCCC3)cs2)cc(OC)c1OC (stereo not drawn)	HepG2 tox 11.2µM, S2 tox inconclusive, ATXN2 expr inh inconclusive, TGFb inhibitor inconclusive (no result: HttQ103 aggreg, HTT ATP protect)
COC(CNC(=O)c1cnn2c(C)c(Cc3ccccc3)c(C)nc12)OC	none
COc1ccc(SCC(CC(C)C)N2CCN(C)CCC2=O)cc1 (stereo not drawn)	none (no result: HttQ103 aggreg, S2 tox, ATXN2 expr inh, HTT ATP protect)
CCOC(=O)c1ccccc1OCc1cc(C2Nc3ccccc3C(=O)N2c2cccc3ccccc23)ccc1OC (stereo not drawn)	none (no result: HttQ103 aggreg, S2 tox, ATXN2 expr inh, HTT ATP protect)
COc1ccc(C(=O)NNC(=O)c2ccc3ccccc3n2)cc1	ATXN2 expr inh 20µM, TGFb inhibitor inconclusive (no result: HttQ103 aggreg, S2 tox, HTT ATP protect)
CN1/C(=C\C=N\O)C(C)(C)c2ccccc21	none
Nc1nc(=S)c2[nH]cnc2[nH]1	HepG2 tox 1.41µM, S2 tox inconclusive, ATXN2 expr inh 3.98µM!, TGFb inhibitor inconclusive (no result: HttQ103 aggreg)
Cc1c(C#N)c(NC(=O)CCl)n(Cc2cccs2)c1C	HttQ103 aggreg 20µM, ATXN2 expr inh inconclusive, TGFb inhibitor 13µM (no result: S2 tox)
